Reference: PubChem BioAssay AID485346 (Sanford-Burnham Center for Chemical Genomics, 2010)
Hit rate of the full screen: of about 330,000 compounds, about 10,000 (3%) were called active. For the sample, actives were picked, then their nearest neighbours and some compounds at random. Values without a mark were called inactive.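 How the source made its calls: active means inhibition of at least 50% at 8 µM in the primary screen; inactive means the rest.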

target: Protein Mdm4 (Homo sapiens) + E3 ubiquitin-protein ligase Mdm2 (Homo sapiens) (UniProt O15151+Q00987); assay: inhibitors of human Mdm2-MdmX association, primary screen, cell-based, luminescence, split luciferase, SaOS-2, uHTS (AID 485346); conditions: SaOS-2 split-luciferase Mdm2/MdmX complementation, at 8 µM, hits give high values
Sequence (O15151 whole entry, looked up): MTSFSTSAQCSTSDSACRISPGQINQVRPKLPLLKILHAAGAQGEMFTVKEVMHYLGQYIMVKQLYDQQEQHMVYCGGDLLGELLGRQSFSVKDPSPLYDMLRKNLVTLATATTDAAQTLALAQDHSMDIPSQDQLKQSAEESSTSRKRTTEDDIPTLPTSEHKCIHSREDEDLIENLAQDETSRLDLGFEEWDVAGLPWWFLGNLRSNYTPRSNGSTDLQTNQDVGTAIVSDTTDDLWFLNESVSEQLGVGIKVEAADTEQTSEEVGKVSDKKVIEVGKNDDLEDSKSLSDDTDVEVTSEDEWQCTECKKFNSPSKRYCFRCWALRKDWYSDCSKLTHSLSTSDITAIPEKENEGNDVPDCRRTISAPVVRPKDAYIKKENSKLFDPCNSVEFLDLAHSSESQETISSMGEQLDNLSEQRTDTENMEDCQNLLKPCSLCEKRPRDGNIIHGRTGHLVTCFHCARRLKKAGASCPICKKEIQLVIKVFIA
Sequence (Q00987 whole entry, looked up): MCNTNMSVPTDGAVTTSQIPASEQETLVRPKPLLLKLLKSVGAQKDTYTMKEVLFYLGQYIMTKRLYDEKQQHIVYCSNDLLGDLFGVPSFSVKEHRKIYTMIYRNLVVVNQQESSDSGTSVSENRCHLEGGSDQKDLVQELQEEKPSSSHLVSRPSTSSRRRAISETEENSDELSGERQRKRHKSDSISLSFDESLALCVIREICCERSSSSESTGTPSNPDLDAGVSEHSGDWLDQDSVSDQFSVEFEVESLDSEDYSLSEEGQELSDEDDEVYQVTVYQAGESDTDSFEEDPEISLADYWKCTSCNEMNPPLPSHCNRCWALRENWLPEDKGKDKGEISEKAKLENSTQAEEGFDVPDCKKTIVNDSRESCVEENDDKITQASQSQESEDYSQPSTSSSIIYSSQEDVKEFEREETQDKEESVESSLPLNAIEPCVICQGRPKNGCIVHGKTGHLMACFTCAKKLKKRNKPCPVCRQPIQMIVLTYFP

Compared with `Cc1ccc(S(=O)(=O)N(C)CC(=O)NCCc2c[nH]c3ccccc23)cc1`, `O=S(=O)(O)Oc1c[nH]c2ccccc12` is higher in inhibition: 6.29% for the first, 12.5% for the second.

First: Cc1ccc(OCCNC(=O)CN2C(=O)NC3(CCCC3)C2=O)cc1
Second: Cc1ccc(OCc2nnc(NC(=O)OCC(C)C)s2)cc1
The inhibition of the first is higher: 15.5% for the first, -16.4% for the second.

Compared with `Cc1ccc(S(=O)(=O)/N=S(\C)C(C)C)cc1` (stereo unspecified), `Cc1ccc(S(=O)(=O)N(C)C)cc1NC(=O)/C=C/c1cccs1` is higher in inhibition: 20.8% for the first, 30.7% for the second.

Going from `COc1ccc(CNC(=O)C[C@H]2C[C@H](C(=O)N3CCOCC3)[C@@]3(C)c4[nH]c5cc(CCC(=O)N(C)C)ccc5c4CCN3C2=O)cc1OC` to `O=C(Nc1ccc2c(c1)nc1n2CCCCC1)c1cc(S(=O)(=O)N2CCOCC2)ccc1Cl`, the inhibition falls from 49.5% to 4.51%.

Compared with `Cc1cc(C)c2nc(N(CCN(C)C)C(=O)/C=C/c3cccs3)sc2c1`, `Cc1cc(C)c(S(=O)(=O)N(C)CC(=O)NCC2CCCO2)c(C)c1` (stereo unspecified) is lower in inhibition: 47.5% for the first, 0.089% for the second.

Compared with `COCc1c(C(=O)N/N=C(\C)c2ccncc2)nnn1-c1nonc1N`, `Cc1[nH]n(-c2ccccc2)c(=O)c1/C=N/NC(=O)c1ccoc1C` is higher in inhibition: -11.6% for the first, 37.2% for the second.

First: O=C(CSc1nc2ccccc2[nH]1)Nc1nc(-c2ccccc2)c(-c2ccccc2)o1
Second: CN(Cc1ccccc1)C(=O)CSc1nc2ccccc2[nH]1
The inhibition of the first is higher: 13.9% for the first, -10.7% for the second.

Going from `O=C(CNC(=O)c1ccccc1Br)NNC(=O)c1cccs1` to `O=C(CN(c1cccc(Cl)c1)S(=O)(=O)c1ccccc1)NN=C1CCCC1`, the inhibition falls from 4.78% to -14%.

Compared with `Cc1[nH]n(-c2ccc([N+](=O)[O-])cc2)c(=O)c1C=NCCN1CCN(C(=O)c2ccccc2F)CC1`, `CC1O[C@@H](OC2C(O)C(C)O[C@H](OC(=O)[C@]34CCC(C)(C)C[C@H]3C3=CCC5[C@@]6(C)CC(O)C(O[C@@H]7OC(CO)C(O)[C@@H](O)[C@@H]7O)[C@@](C)(C(=O)O)C6CC[C@@]5(C)[C@]3(CO)CC4)C2O[C@H]2OC(C)[C@@H](O[C@@H]3OCC(O[C@@H]4OC(CO)C(O)[C@H](O)C4O)[C@@H](O)[C@@H]3O)[C@H](O)C2O)C(O)C(O)C1O` (stereo partly specified) is lower in inhibition: -5.19% for the first, -20.6% for the second.

In the case of `Cc1ccc2sc(N(CCN(C)C)C(=O)/C=C/c3cccs3)nc2c1C`, the inhibition is reported as 52.3% (active).
For `CCC(C)N1C(=O)S/C(=C/c2ccc(Sc3nc4ccccc4[nH]3)o2)C1=O` (stereo unspecified), the inhibition was 89.2% (active).
With `Cc1ccc(-n2[nH]c(C)c(/C=N/NC(=O)c3cccc([N+](=O)[O-])c3)c2=O)cc1C` the inhibition was 72.5% (active).
